Calls of active or inactive are those of the source. Unless noted, no stated cut-off is given here; in the data, active means inhibition above about 80%; inactive means the rest.
Tests used:
[1] = growth inhibition, single agent or in combination, cell-based, chromothripsis tumors, cisplatin or BGB combos (AID 1671449); conditions: LFS_MB_P medulloblastoma cells;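 further: cells exposed for 96 hours; 0% = vehicle DMSO and 100% = killing by high DMSO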
[2] = growth inhibition, single agent and combos, cell-based, chromothripsis tumors, cisplatin or BGB combos (AID 1671450); conditions: HDN33 neuroblastoma cells, stronger effect = higher value;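 further: cells exposed to compound for four days; 0% = vehicle DMSO and 100% = cell killing by high DMSO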
[3] = growth inhibition, single agents and combos, ICB984, cell-based, cisplatin or BGB combos, synergistic combos for chromothripsis tumors (AID 1671451; call rule not given here;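 further: cells exposed for 96 hours before readout; 0% = vehicle DMSO and 100% = killing by high DMSO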); conditions: ICB984 medulloblastoma cells, drug combinations, stronger effect = higher value
[4] = growth inhibition, single agents and combos, LFS_MB_1R, cell-based, cisplatin or BGB combos, synergistic combos for chromothripsis tumors (AID 1671452); conditions: LFS_MB_1R medulloblastoma cells, stronger effect = higher value;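 further: cells exposed for 96 hours before readout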
[5] = growth inhibition, single agents and combos, HTB85, cell-based, BGB or cisplatin IC20 combos, synergistic combos for chromothripsis tumors (AID 1671453); conditions: HTB85 osteosarcoma cells, drug combinations, stronger effect = higher value;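 further: cells exposed for 96 hours before readout; 0% = vehicle DMSO and 100% = high DMSO killing control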
[6] = growth inhibition, single agents and combos, CRL2098, cell-based, BGB or cisplatin IC20 combos, synergistic combos for chromothripsis tumors (AID 1671454); conditions: CRL2098 osteosarcoma cells, drug combinations, stronger effect = higher value;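 further: cells exposed for 96 h before readout; 0% = vehicle DMSO and 100% = killing by high DMSO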
[7] = growth inhibition, single agents and combos, HD-MB03, cell-based, BGB or cisplatin IC20 combos, synergistic combos for chromothripsis tumors (AID 1671455; in the data active means inhibition above about 83%;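 further: 0% = vehicle DMSO and 100% = high DMSO as cytotoxic control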); conditions: HD-MB03 medulloblastoma cells, stronger effect = higher value
[8] = growth inhibition, single agents and combos, UWB1.289, cell-based, BGB or cisplatin combos, synergistic combos for chromothripsis tumors (AID 1671456); conditions: UWB1.289 ovarian carcinoma cells, stronger effect = higher value;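 further: cells exposed to compound for four days; 0% = vehicle DMSO and 100% = killing by high DMSO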
[9] = growth inhibition, single agents and combos, LFS_MB_2R, cell-based, cisplatin combos, synergistic combos for chromothripsis tumors (AID 1671457); conditions: LFS_MB_2R medulloblastoma cells, stronger effect = higher value;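 further: cells exposed to compound for four days before readout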
[10] = growth inhibition, MDA-MB-436, cell-based, BGB or cisplatin combos, synergistic combos for chromothripsis tumors (AID 1671458; call rule not given here;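 further: cells exposed for 96 hours; 0% = vehicle DMSO and 100% = killing by high DMSO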); conditions: MDA-MB-436 breast carcinoma growth inhibition, drug combinations, stronger effect = higher value
[11] = UWB1.289_BRCA1 ovarian cancer growth, cell-based, BGB or cisplatin combinations (AID 1671459); conditions: UWB1.289 BRCA1 ovarian carcinoma, drug combinations, stronger effect = higher value
[12] = drug combination toxicity in non-malignant astrocytes – cell-based, BGB or cisplatin IC20 combos, cytotoxicity control for chromothriptic childhood tumor combination screen (AID 1671460); conditions: Human astrocytes, viability inhibition, drug combinations, at 0.5 µM, stronger effect = higher value;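 further: cells exposed to compounds for 96 hours before viability readout; 0% = vehicle and 100% = killing control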
[13] = BT084 cell growth, single and combined drugs, ICGC_MB145, cisplatin and BGB IC40 combos (AID 1671461); conditions: BT084 medulloblastoma cells, drug combinations, stronger effect = higher value;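 further: cells exposed to drugs for 96 hours; 0% = vehicle DMSO and 100% = high DMSO full killing control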
[14] = RCMB18 cell growth, single agent and combined, cisplatin and BGB IC40 combos (AID 1671462); conditions: RCMB18 medulloblastoma cells, stronger effect = higher value;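 further: cells exposed to compound for four days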
[15] = CRL1545 cell growth, single agent and combined, cisplatin and BGB IC20 combos (AID 1671464); conditions: CRL1545 osteosarcoma cells, stronger effect = higher value;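 further: cells exposed to compound for 96 hours before readout; 0% = vehicle DMSO and 100% = high DMSO killing control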
[16] = measured here: combination with BGB IC40, at 0.05 µM
[17] = measured here: with BGB IC20 combination, at 0.5 µM
[18] = measured here: with cisplatin IC20 combination, at 0.5 µM
[19] = measured here: combination with cisplatin, at 0.5 µM
[20] = measured here: combination with cisplatin, at 5 µM

C[C@H](NC(=O)c1ccccc1N=Cc1c(O)ccc2ccccc12)c1ccccc1
inhibition ([1]; at 0.5 µM, stronger effect = higher value): -32.5% (inactive) | inhibition ([1]; measured here: combination with BGB IC20, at 0.005 µM): -24.4% | inhibition ([1]; measured here: combination with BGB IC40, at 0.005 µM): -29.4% | inhibition [1, 16]: -11% | inhibition ([1]; measured here: combination with cisplatin, at 0.5 µM, stronger effect = higher value): -57.7% | inhibition ([1]; measured here: combination with cisplatin, at 5 µM, stronger effect = higher value): -10% | inhibition ([2]; BGB combo, at 5 µM): -7.69% | inhibition ([2]; at 0.5 µM): 1.7% (inactive) | inhibition ([2]; cisplatin combo, at 5 µM): -4.45% | inhibition [2, 17]: -2.8% | inhibition [2, 18]: -1.48% | inhibition ([2]; single agent, at 5 µM): 7.54% | inhibition ([3]; BGB IC20 combo, at 0.005 µM): 1.67% | inhibition ([3]; BGB IC40 combo, at 0.005 µM): -1.06% | inhibition ([3]; BGB IC40 combo, at 0.05 µM): 7.65% | inhibition ([3]; at 0.5 µM): -7.38% (inactive) | inhibition ([3]; cisplatin combo, at 0.05 µM): 3.01% | inhibition ([3]; cisplatin combo, at 0.5 µM): -7.71% | inhibition ([3]; cisplatin combo, at 5 µM): -12.4% | inhibition ([3]; measured here: 5 uM single agent, at 5 µM): 5.4% | inhibition ([4]; at 0.5 µM): -6.38% (inactive) | inhibition [4, 16]: -9.7% | inhibition [4, 19]: -2.62% | inhibition [4, 20]: 12.2% | inhibition ([5]; at 0.5 µM): 1.08% (inactive) | inhibition ([5]; measured here: with BGB IC20, at 0.5 µM): 5.46% | inhibition ([5]; measured here: with BGB IC20, at 5 µM): 7.19% | inhibition ([5]; measured here: with cisplatin IC20, at 0.5 µM): -9.86% | inhibition ([5]; measured here: with cisplatin IC20, at 5 µM): -2.37% | inhibition ([5]; single agent, at 5 µM): 12.6% | inhibition ([6]; at 0.5 µM): 5.5% (inactive) | inhibition ([6]; measured here: combination with BGB at IC20, at 0.5 µM): -35.4% | inhibition ([6]; measured here: combination with cisplatin at IC20, at 0.5 µM): 58.3% | inhibition ([7]; at 0.5 µM): 6.83% (inactive) | inhibition ([7]; measured here: combo with BGB at IC20, at 0.5 µM): 11.2% | inhibition ([7]; measured here: combo with cisplatin at IC20, at 0.5 µM): 5.12% | inhibition ([8]; at 0.5 µM): 17.4% (inactive) | inhibition ([8]; measured here: inhibition with BGB combination, at 0.05 µM): 3.84% | inhibition ([8]; measured here: inhibition with cisplatin combination, at 0.05 µM): 5.13% | inhibition ([9]; at 0.5 µM): -0.99% (inactive) | inhibition [9, 19]: 5.16% | inhibition [9, 20]: 4.48% | inhibition ([10]; at 0.5 µM): -1.91% (inactive) | inhibition ([10]; measured here: BGB combination, at 0.5 µM): -7.38% | inhibition ([10]; measured here: BGB combination, at 5 µM): -1.84% | inhibition ([10]; measured here: cisplatin combination, at 0.5 µM): -10.5% | inhibition ([10]; measured here: cisplatin combination, at 5 µM): -4.49% | inhibition ([11]; BGB combination, concentration series, at 5 µM): -2.68% | inhibition ([11]; at 0.5 µM): 1.55% (inactive) | inhibition ([11]; cisplatin combination, concentration series, at 5 µM): 4.86% | inhibition [12]: 3.33% (inactive) | inhibition ([12]; measured here: combo with BGB IC20): 4.85% | inhibition ([12]; measured here: combo with cisplatin IC20): -2.44% | inhibition ([13]; at 0.5 µM): -3.76% (inactive) | inhibition ([13]; cisplatin combination, at 0.5 µM): 0.659% | inhibition ([13]; cisplatin combination, at 5 µM): -186% | inhibition ([13]; measured here: BGB IC40 combination 0.05 uM, at 0.05 µM): 5.69% | inhibition ([13]; single agent, at 5 µM): -0.461% | inhibition ([14]; at 0.5 µM): -3.35% (inactive) | inhibition ([14]; cisplatin combo, at 5 µM): -10.8% | inhibition ([14]; measured here: BGB IC40 combination, at 0.05 µM): -9.58% | inhibition [14, 19]: -13.6% | inhibition ([14]; single agent, at 5 µM): 3.49% | inhibition ([15]; at 0.5 µM): -10.6% (inactive) | inhibition [15, 17]: -16.9% | inhibition [15, 18]: -9.19% | inhibition ([15]; single agent, at 0.05 µM): -20.9% | inhibition ([15]; single agent, at 5 µM): -71%

— PubChem BioAssay
